From PubChem BioAssay (Tox21)
Several values for one entry are separate records, joined by “and”; a condition that tells them apart may be missing. Equal values may be shown once. Results filed as inconclusive are left out. Where a call stands in place of a potency, no number is given. A structure can be active in one record and inactive in another. Activity calls are given as the source filed them. Calls come from the whole dose curve; as a rule, active = well fitted cell-killing curve with a large enough effect in the repeat runs; inconclusive = weak or mixed curves, or effect the other way; inactive = flat fitted curve, though single readings scatter.

assay: qHTS assay to identify small molecule antagonists of the estrogen receptor alpha (ER-alpha) signaling pathway using the BG1 cell line in the presence of 0.1 nM 17-beta-estradiol - cell viability counter screen (AID 1259241); conditions: VM7Luc4E2 (BG1) viability, CellTiter-Fluor protease, 22 h, 0.1 nM estradiol agonist added; series mostly up to 92.4 µM; note: nearly all actives have a fitted effect of over 40% in size
Outline: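 VM7Luc4E2 cells (endogenous ER-alpha, 4×ERE-luciferase), hormone-starved 5 days in charcoal-stripped FBS, were treated with compounds plus 0.1 nM 17beta-estradiol for 22 hr at 37C; viability read in same wells as CellTiter-Fluor live-cell protease fluorescence.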

For `N#Cc1nn(-c2c(Cl)cc(C(F)(F)F)cc2Cl)c(N)c1S(=O)C(F)(F)F` (stereo unspecified), which Potency is on record?
The Potency was “inactive”.

For `O=S(=O)(O)C(F)(F)C(F)(F)C(F)(F)C(F)(F)C(F)(F)C(F)(F)C(F)(F)C(F)(F)F`, which Potency is on record?
Its Potency is “inactive”.

For `CCCCOCC1CO1` (stereo unspecified), which Potency is on record?
Its Potency is “inactive”.

For `ClCC(Cl)CCl`, which Potency is on record?
The Potency was “inactive”.

For `O=C1Nc2ccc(Cl)cc2C(c2ccccc2)=NC1O` (stereo unspecified), which Potency is on record?
Its Potency is “inactive”.

For `ClC(Cl)(Cl)Br`, which Potency is on record?
Its Potency is “inactive”.

Which Potency does the source give for `CC1=C(C(=O)Nc2ccccc2)SCCO1` here?
The Potency was “inactive”.

With `Clc1ccccc1-c1nnc(-c2ccccc2Cl)nn1` as the compound, how does the Potency read?
Its Potency is “inactive”.

Which Potency does the source give for `CC1CC(=O)O1` (stereo unspecified) here?
Its Potency is “inactive”.

With `CCOP(=O)(OCC)OCC` as the compound, how does the Potency read?
The Potency was “inactive”.

assay: qHTS assay to identify small molecule antagonists of the androgen receptor (AR) signaling pathway using the MDA cell line in the presence of 0.5 nM R1881 - cell viability counter screen (AID 1259242); conditions: MDA-kb2 viability, CellTiter-Fluor protease fluorescence, 16 h; series mostly up to 92.4 µM; note: nearly all actives have a fitted effect of over 45% in size; note: potency is the fitted concentration of half-maximal effect
Outline: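 Concentration-response screen of compounds for toxicity in MDA-kb2 reporter cells: 16 hr at 37C with 0.5 nM R1881, endpoint live-cell protease fluorescence measured in the reporter wells.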

With `N#CCCCCC#N` as the compound, how does the Potency read?
The Potency was “inactive”.

For `COP(=S)(OC)Oc1ccc(S(=O)(=O)N(C)C)cc1`, which Potency is on record?
Its Potency is “inactive”.

With `N#Cc1c(Cl)c(Cl)c(Cl)c(C#N)c1Cl` as the compound, how does the Potency read?
The Potency was 16.9 µM (active) and 13.7 µM (active).

Which Potency does the source give for `C[C@]12CC[C@H]3[C@@H](CCC4=CC(=O)CC[C@@H]43)[C@@H]1CC[C@@H]2O` here?
The Potency was “inactive”.

With `COc1ccc(CO)cc1` as the compound, how does the Potency read?
Its Potency is “inactive”.

With `CCC(=O)Nc1ccc(Cl)c(Cl)c1` as the compound, how does the Potency read?
The Potency was “inactive”.

With `NN=C(N)N` as the compound, how does the Potency read?
The Potency was “inactive”.

With `OC(c1ccc(Cl)cc1)(c1cncnc1)c1ccccc1Cl` (stereo unspecified) as the compound, how does the Potency read?
The Potency was 27.8 µM (active) and inactive.

With `Cl` as the compound, how does the Potency read?
The Potency was “inactive”.

With `CC(C)(c1ccccc1)c1ccc(O)cc1` as the compound, how does the Potency read?
Its Potency is “inactive”.

Which Potency does the source give for `COP(=O)(NC(C)=O)SC` (stereo unspecified) here?
Its Potency is “inactive”.

With `COC(=O)Nc1nc2ccccc2[nH]1` as the compound, how does the Potency read?
The Potency was “inactive”.

Which Potency does the source give for `CC(O)CN(CC(C)O)CC(C)O` (stereo unspecified) here?
Its Potency is “inactive”.

Which Potency does the source give for `CCCCSP(=O)(SCCCC)SCCCC` here?
Its Potency is “inactive”.

Which Potency does the source give for `O=P(OCCCl)(OCCCl)OCCCl` here?
The Potency was “inactive”.

With `CCOS(=O)(=O)OCC` as the compound, how does the Potency read?
Its Potency is “inactive”.
